Entries with a potency or affinity are not part of this list. Activity calls are given as the source filed them. The rule behind the calls is not given here.

The test deals with KSHV LANA C-terminal domain (residues 932-1162) binding to LBS DNA (UniProt O40947). Kind of test: inhibitors of C-LANA binding to LBS DNA, dose response, biochemical, fluorescence polarization, cherry-picked samples (AID 504725). Background: Polarisation of emitted light reports the rotation of a fluorescent probe.

Regarding `Cn1c(=O)oc2cc(S(=O)(=O)CCC(=O)N3CCN(c4ccccc4F)CC3)ccc21`, the result was inactive. For the compound `COC(=O)c1ccc(OCC(O)CN2CCC(C)CC2)cc1` (configuration not stated), the compound was called inactive. For `O=C1c2cccc3c(N4CCCCC4)ccc(c23)C(=O)N1c1cccc(O)c1` the value was “inactive”; for `N#C/C(=C\c1ccc(-c2ccccc2[N+](=O)[O-])o1)C(N)=O`, “inactive”. For the compound `Cn1c(N)c(C(=O)COC(=O)c2ccc(Cl)c(S(=O)(=O)N3CCCC3)c2)c(=O)n(C)c1=O`, the result was inactive. In the case of `O=C(CN1CCN(C(=O)CNC(=O)c2ccc3c(c2)OCO3)CC1)Nc1ccc(F)cc1`, the call was inactive. With `CN(Cc1cnc2nc(N)nc(N)c2n1)c1ccc(C(=O)NC(CCC(=O)O)C(=O)O)cc1` (configuration not stated), the compound was called inactive. For `COc1ccc(N=Nc2nc3ccc(Br)cc3n2C)cc1` the value was “inactive”. Take `CCCc1nc(SC)[nH]c(=O)c1C`: the compound was classed as inactive. In the case of `CC(=O)NC(C(=O)c1ccccc1)C(=O)c1ccccc1`, the compound was classed as inactive.

In the case of `CCN(CC)C(=O)C1c2ccccc2Oc2ccccc21`, the outcome was inactive. Turning to `COC(=O)c1cccc(COC(=O)c2ccccc2NC(=O)c2ccco2)c1`, the result was inactive. For `CCCc1nc(NCc2ccccn2)c2nnn(Cc3ccccc3F)c2n1` the value was “inactive”; for `Cc1cnc(NC(=O)Cc2c[nH]c3ccccc23)s1`, “inactive”; for `O=C(N/N=C/c1ccc(N2CCOCC2)cc1)c1ccccn1`, “inactive”. Under `COc1cc(C(=O)O)cc(NC(=O)c2ccco2)c1OC` stands “inactive”. Under `O=C(NCC1CCCO1)c1cccc(S(=O)(=O)N(Cc2ccccc2)c2ccccc2)c1` (configuration not stated) stands “inactive”. Consider `Cc1ccc(NC(=O)CN(C)C(=O)c2nn(C)c(=O)c3ccccc23)cc1`, for which the result was inactive. In the case of `NNc1nnc2c3cc(F)ccc3n(Cc3ccccc3)c2n1`, the outcome was inactive. Turning to `O=C1/C(=C/c2ccco2)SC(=S)N1c1cccnc1`, the outcome was inactive. For `Nc1ccc(C(=O)Nc2ccc3c(O)cc(S(=O)(=O)O)cc3c2)cc1` the value was “inactive”. In the case of `COc1cccc(OCCCn2cc(/C=C3/C(=N)N4C=C(C)SC4=NC3=O)c3ccccc32)c1`, the compound was classed as inactive. For `Cc1ccc(S(=O)(=O)/N=C/c2ccc(N(C)C)cc2)cc1` the value was “inactive”; for `COC(=O)c1ccc(Oc2nc(Nc3ccc(F)cc3)nc(N3CCCC3)n2)cc1`, “inactive”; for `COc1cc(C(=S)N2CCN(c3cccc(Cl)c3)CC2)ccc1O`, “inactive”. Turning to `COc1ccccc1CNC(=O)C(=O)NCC1CCCN1S(=O)(=O)c1cccs1` (configuration not stated), the outcome was inactive. Under `Cc1ccc(-c2nnc(-c3ccc(NC(=O)c4ccco4)cc3)o2)cc1` stands “inactive”.

These data come from PubChem BioAssay AID504725 (Broad Institute, 2011).
